Assay outcomes as filed in PubChem BioAssay.
ARNT-TACC3 inh: disruptors of ARNT/TACC3 protein interaction, primary screen, biochemical, AlphaScreen, single concentration; AID 623870, 2012; AlphaScreen His-ARNT PAS-B/GST-TACC3 binding, luminescence; TACC3 fragment carries E629A point mutation; inhibition, % at 9.99 µM; 390,000 compounds, 0.66% hits; Transforming acidic coiled-coil-containing protein 3 (Homo sapiens), Q9Y6A5;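 active = mean inhibition of replicates at least 50% and at least half of replicates each reaching 50%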;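 also: 0% = complete ARNT plus TACC3 wells and 100% = ARNT alone without TACC3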
rRNA inh HTS: reduced GFP signal of wild-type E. coli, primary screen, bacterial rRNA inhibitor project, GFP/RFP fluorescence, OD600, single point | E. coli WT GFP vs humanized-ribosome RFP mutants, 24 h; active compounds read low; DMSO median 0, no signal -100 | AID 720706, 2013 | 350,000 compounds, 1.6% hits | GFP signal change (wild-type ribosome), % (test concentration not listed);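 active = significant combined selectivity score with lowered wild-type GFP, culture density cut under 30%, mutant RFP and density less affected; inactive = any of these conditions unmet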
F508del corr: F508del CFTR correction, initial screen, CFBE line, single point | CFBE cells, YFP halide quenching; stimulated with forskolin plus potentiator P3; % fluorescence drop versus neutral controls | activity (quench increase), % at 7.58 µM | 350,000 compounds, 0.36% hits | AID 720511, 2013;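 active = mean added fluorescence quench of at least 8% versus neutral control, with both replicates also reaching 8%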;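 also: cells transiently co-express mutant CFTR-F508del with the halide-sensitive YFP; corrector assay measuring rescue of mutant channel to the surface after 24 h compound exposure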
PvdQ inh: P. aeruginosa PvdQ acylase inhibitors, primary screen, biochemical, fluorescence, plate reader and imaging, single point; PvdQ acylase [Pseudomonas aeruginosa LESB58]; purified PvdQ acylase; inhibition, % at 10 µM; 340,000 compounds, 0.063% hits; AID 488965, 2010; in the data active = inhibition above about 30%, passing the limit was not always enough;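 also: 0% = vehicle neutral wells and 100% = reference inhibitor wells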
ERAP1 HTS inh: human ERAP1 aminopeptidase inhibitors, primary screen, biochemical, single point, plate reader | recombinant ERAP1, Leu-AMC fluorescence, 60 min | Endoplasmic reticulum aminopeptidase 1 (Homo sapiens), Q9NZ08 | 340,000 compounds, 0.15% hits | AID 652197, 2013 | inhibition, % at 10.7 µM;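 active = mean replicate inhibition of at least 30%, or all replicates individually reaching that 30% level; inactive = mean below 30% and not every replicate reaching it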;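 also: 0% = neutral control wells and 100% = L-leucinethiol positive control wells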
Target sequence (Q9NZ08 whole entry, looked up): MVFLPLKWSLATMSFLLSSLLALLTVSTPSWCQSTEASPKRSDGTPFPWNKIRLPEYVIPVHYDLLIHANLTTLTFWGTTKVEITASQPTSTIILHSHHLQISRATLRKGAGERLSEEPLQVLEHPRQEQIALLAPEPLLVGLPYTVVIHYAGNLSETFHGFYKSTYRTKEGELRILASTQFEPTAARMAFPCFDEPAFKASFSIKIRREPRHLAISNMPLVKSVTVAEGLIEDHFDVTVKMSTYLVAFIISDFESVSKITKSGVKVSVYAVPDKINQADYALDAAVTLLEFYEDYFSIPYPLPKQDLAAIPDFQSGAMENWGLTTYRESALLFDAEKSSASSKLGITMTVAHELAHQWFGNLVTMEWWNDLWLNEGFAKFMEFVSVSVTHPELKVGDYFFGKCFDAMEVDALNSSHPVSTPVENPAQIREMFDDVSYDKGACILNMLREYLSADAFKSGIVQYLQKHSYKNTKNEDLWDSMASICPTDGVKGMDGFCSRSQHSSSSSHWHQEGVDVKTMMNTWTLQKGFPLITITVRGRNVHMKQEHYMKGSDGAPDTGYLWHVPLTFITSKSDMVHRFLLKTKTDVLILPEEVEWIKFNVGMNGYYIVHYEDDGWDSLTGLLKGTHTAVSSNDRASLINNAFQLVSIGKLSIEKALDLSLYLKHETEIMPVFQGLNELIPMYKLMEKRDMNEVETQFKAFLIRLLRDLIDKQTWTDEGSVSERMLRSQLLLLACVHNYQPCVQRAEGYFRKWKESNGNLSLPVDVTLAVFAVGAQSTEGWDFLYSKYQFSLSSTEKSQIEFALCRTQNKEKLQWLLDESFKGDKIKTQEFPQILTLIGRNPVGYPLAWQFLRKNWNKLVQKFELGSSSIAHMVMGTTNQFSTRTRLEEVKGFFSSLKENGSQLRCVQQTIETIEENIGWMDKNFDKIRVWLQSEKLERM
An asterisk follows results filed as active; / = no result shown. The list is not random: actives were taken first. Their share in the collection is about 2.1%.

SMILES	ARNT-TACC3 inh	rRNA inh HTS	F508del corr	PvdQ inh	ERAP1 HTS inh
NS(=O)(=O)c1ccc(NC(=O)c2ccc(S(=O)(=O)N3CCCCCC3)cc2)cc1	-6	-20*	6	-20	1
C[C@@H]1CN([C@@H](C)CO)C(=O)c2cc(NS(=O)(=O)c3ccc(Cl)cc3)ccc2O[C@@H](C)CCCCO[C@@H]1CN(C)Cc1ccncc1	0	-1	-1	/	-1
Nc1nn2cc(-c3ccccc3)nc2c2ccccc12	-1	-41*	-1	-2	-3
CC(=O)NN1C(=O)c2ccc3c4c(ccc(c24)C1=O)C(=O)N(NC(C)=O)C3=O	5	-22*	1	2	-1
Cc1ccccc1-c1ccc([C@H]2[C@@H](CO)N3CCCCN(C(=O)Nc4ccc(F)cc4)C[C@H]23)cc1	15	-59	-1	/	-1
O=C1c2ccc3c4c(ccc(c24)C(=O)N1NC(=O)C(F)(F)F)CC3	-14	/	/	-16	/
COc1ccc(OCC(=O)N2c3ccccc3CC2C)c([N+](=O)[O-])c1 (stereo not given)	3	-24*	0	-12	2
COc1ccc(/C=C(\NC(=O)c2ccccc2)C(=O)OC[C@@H]2CCC[N+]3(C)CCCCC23)cc1OC (stereo not given in full)	13	21	2	0	39*
O=C1c2ccccc2C(c2nnnn2Cc2ccccc2)N1CCc1ccc(O)cc1 (stereo not given)	/	-28*	-1	/	/
CC(NC1CCCCC1)C(=O)NN=C(c1ccccc1)c1ccccc1 (stereo not given)	-5	-25*	-5	5	-3
Cc1ccc(SCCNC(=O)/C=C/c2ccc(Cl)cc2)cc1	-3	/	/	5	/
CCCC(=O)NC(c1ccccc1Cl)c1ccc2cccnc2c1O (stereo not given)	-6	13	6	-14	-4
CN(C)C(=O)C[C@H]1CC[C@H]2[C@@H](COC[C@@H](O)CN2CC2CCCCC2)O1	-3	-5	2	/	-2
COc1cc(SC)ccc1C(=O)Nc1ccccc1	-3	/	/	-11	/
C/C=C/c1ccc([C@H]2[C@@H](CO)N(C(=O)CN(C)C)C23CN(C(=O)C2CCCCC2)C3)cc1	/	2	-1	/	3
C[C@@H]1CN([C@@H](C)CO)C(=O)c2c(c3ccccc3n2C)-c2ccccc2CO[C@@H]1CN(C)C(=O)NC1CCCCC1	6	1	1	/	2
COc1ccc(N2CCN(c3ccc(N4C(=O)CC(C)C4=O)cc3[N+](=O)[O-])CC2)cc1 (stereo not given)	14	-29*	-1	8	/
CS(=O)(=O)N1[C@@H]2c3ccc(C4=CCCC4)c(=O)n3C[C@H]1[C@H](CO)[C@H]2C(=O)N1CCCCC1	-4	5	-1	/	-1
CC(C)(C)c1cc(CCC(=O)NCCc2ccccn2)cc(C(C)(C)C)c1O	10	-7	-2	-12	-5
COc1ccc(CN(C)C[C@@H]2Oc3c(NC(=O)NC4CCCCC4)cccc3C(=O)N([C@@H](C)CO)C[C@@H]2C)cc1	6	4	0	/	-16
C/C=C/c1ccc2c(c1)O[C@H](CN(C)C(=O)NC1CCCC1)[C@@H](C)CN([C@@H](C)CO)S2(=O)=O	-4	3	/	/	0
O=C(NCc1cccs1)c1cccc(S(=O)(=O)N2CCCCC2)c1	-1	/	/	-13	/
CCOc1cc(C(=O)N=c2sccn2C)ccc1OC(F)F	-16	-26*	1	-1	0
CC(=O)NC(=S)Nc1ccc(NC(=S)NC(=O)/C=C/c2ccco2)cc1	0	-12	14*	-1	3
CC(=O)c1cnn(-c2c(Cl)cc(Cl)cc2Cl)c1C	-1	-22*	-1	1	-1
SMILES	ARNT-TACC3 inh	rRNA inh HTS	F508del corr	PvdQ inh	ERAP1 HTS inh
O=C(Cc1ccccn1)NCC[C@H]1CC[C@@H](NS(=O)(=O)c2ccc(F)cc2)[C@@H](CO)O1	0	5	2	/	1
CC(=O)c1cccc(NC(=O)c2ccc([N+](=O)[O-])o2)c1	-7	/	1	-4	-1
CC1=NN(C(N)=S)C(=O)C1N=Nc1c(Cl)cc([N+](=O)[O-])cc1Cl (stereo not given)	21	-26*	-2	12	3
Cc1ccc(Nc2nc(-c3sc(N)nc3C)cs2)cc1	29	-2	1	4	3
Nc1ccc(-c2c3ccc(=O)cc-3oc3cc(O)ccc23)cc1C(=O)O	/	88	8.8*	-11	13
Nc1c(C(=O)OCC(=O)Nc2cccc([N+](=O)[O-])c2)[nH]c(=O)[nH]c1=O	16*	4	/	-5	-3
CCOc1ccccc1OCCCC(=O)N1CCN(S(=O)(=O)c2cc(F)ccc2F)CC1	34	-20*	3	6	-1
O=C(CSc1nc2ccccc2s1)Nc1ccc2c(c1)OCO2	/	-28*	1	9	11
O=C(Nc1ccc(F)cc1)N[C@H]1CC[C@@H](CCNS(=O)(=O)c2ccccc2F)O[C@@H]1CO	6	-2	-2	/	-4
O=C1C(Nc2ccc(O)cc2)=C/C(=N/S(=O)(=O)c2cccs2)c2ccccc21	67*	-38	-2	-1	0
Cc1ccc(S(=O)(=O)Cn2nnnc2C(c2ccccc2)N2CCN(c3ncccn3)CC2)cc1 (stereo not given)	-3	/	/	3	/
COc1ccc(C#CC2=CC(=O)CC(C)(C)C2)cc1	/	9	-2	/	-2
COCCCNC(=S)N/N=C/c1ccc(O)cc1O	84*	-5	1	-1	2
COc1cc(OC)cc(C(=O)NC(=S)N2CCCCCC2)c1	-1	-31*	-1	-3	2
CC(=O)N1[C@@H](CO)[C@@H](c2ccccc2)[C@@H]1CN(CC1CCC1)C(=O)CN(C)C	-2	-1	1	/	-3
Cc1ccc(-c2cc(C(=O)Nc3c(C)n(C)n(-c4ccccc4)c3=O)[nH]n2)c(O)c1C	7	-20*	-1	-4	1
CCSC(=O)N1c2ccc(OC)cc2C=CC1C#N (stereo not given)	-6	-10	15*	-1	3
CC(=O)COc1ccc2c(-c3ccccc3)cc(=O)oc2c1C	28	-18*	-1	-6	0
Cc1nn(-c2ccc(F)cc2)c2nc(N)c(C#N)c(-c3ccc(O)c(O)c3)c12	-5	-18*	4	3	3
C[C@@H]1CCCCO[C@@H](CN(C)C(=O)CCCN(C)C)[C@H](C)CN([C@H](C)CO)C(=O)c2cc(NC(=O)CCC(F)(F)F)ccc2O1	-14	0	-1	/	1
CN(C)Cc1nc2ccccc2c(=O)n1Cc1nc(-c2cccc([N+](=O)[O-])c2)cs1	7	-24*	2	-8	-2
CCCC(=O)Nc1ccc2c(c1)OC[C@@H](C)N(C(=O)CN1CCOCC1)C[C@@H](C)[C@H](OC)CN(C)C2=O	-16	0	1	/	1
